Several values for one entry are separate records, joined by “and”; a condition that tells them apart may be missing. Identical values can stand only once. Inconclusive results are not listed. Activity calls are given as the source filed them. Unless noted, calls come from the whole dose curve; as a rule, active = well fitted curve in the direction sought with a large enough effect; inconclusive = small, poorly fitted or top-dose-only effect, or another doubt; inactive = no such curve, though single readings can be large; an effect the other way counts as inactive or inconclusive.
Columns and labels:
[1] = qHTS Assay for Lipid Storage Modulators (AID 1519; calls by dose curve; for activity change, negative = inhibition: % is set by controls: 0 for no effect and ±100 for the full control effect); conditions: Drosophila S3 cells, BODIPY lipid droplet/cell ratio, laser cytometry, cells loaded with oleic acid
In short: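 Cells seeded at 5,000 per well were treated with compounds over a concentration series and loaded with oleic acid (400 uM, as added). Lipid droplet fluorescence (488 nm excitation, 500-530 nm channel) was read by laser-scanning cytometry and normalized to 20 uM Triacsin C.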

[2] = biological target: DNA repair nuclease/redox regulator APEX1 (Homo sapiens) (UniProt P27695); assay: qHTS Validation Assay for Inhibitors of the Human Apurinic/apyrimidinic Endonuclease 1 (APE1) (AID 1705;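 note: TAMRA fluorescence gain over two minutes as APE1 cuts a quenched THF abasic duplex; % is set by controls: 0 for no effect and ±100 for the full control effect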); conditions: purified APE1 endonuclease activity, fluorescence, titration; series mostly up to 57.1 µM
In short: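 Endonuclease activity of human APE1 is followed as dequenching when the enzyme incises a tetrahydrofuran abasic site in a short duplex labelled 5'-TAMRA/3'-BHQ-2 (50 nM final), after 15 min enzyme–compound preincubation at room temperature.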

[3] = biological target: Endonuclease 4 (Escherichia coli (strain K12)) (UniProt P0A6C1); assay: Counterscreen for APE1 Inhibitors: qHTS Validation Assay for Inhibitors of Endonuclease IV (AID 1708); note: % is set by controls: 0 for no effect and ±100 for the full control effect; conditions: E. coli endonuclease IV, DNA cleavage fluorescence; series mostly up to 57.1 µM
In short: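 Measured as reaction progress, the fluorescence gain between first and third kinetic reads after adding 50 nM TAMRA/BHQ-2 THF duplex to 2 nM enzyme preincubated 15 min with compound; 2 mM MgCl2, pH 7.5.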

[4] = qHTS for differential inhibitors of proliferation of Plasmodium falciparum line 7G8 (AID 1815); conditions: Plasmodium falciparum 7G8 proliferation inhibition; series mostly up to 28.7 µM;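 note: parasite growth measured after three days of incubation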; note: potency is the fitted concentration of half-maximal effect;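 for activity change, negative = inhibition: plate controls were vehicle wells for no effect and reference inhibitor wells for full effect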
[5] = Cell Viability - LYMP2-026 (AID 989); conditions: LYMP2-026 lymphoblastoid cell viability, qHTS; series mostly up to 92.2 µM; note: nearly all actives have a fitted effect of over 50% in size; note: potency is the fitted concentration of half-maximal effect
In short: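 qHTS cytotoxicity: 2500 cells/well, 5 hr 37 C, compound 24 hr 37 C, CellTiter-Glo 30 min RT, luminescence. Tetraoctylammonium bromide positive control. AC50 via standard Hill fit.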

[6] = biological target: Alpha-galactosidase A (Homo sapiens) (UniProt P06280); assay: Counterscreen for Glucocerebrosidase Inhibitors: qHTS Assay for Human alpha-Galactosidase at pH 4.5 (AID 992); conditions: purified enzyme, fluorogenic substrate; series mostly up to 76.9 µM; note: 0% is about no effect
In short: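 Each compound is preincubated briefly with 2 nM enzyme before substrate addition (80 uM); plates then sit 20 min at ambient temperature, are quenched with 1M NaOH/1M glycine, and read fluorometrically.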

[7] = Cell Viability - LYMP1-002 - Assay at 24 hr (AID 993); conditions: LYMP1-002 lymphoblastoid cells viability; series mostly up to 92.2 µM; note: potency is the fitted concentration of half-maximal effect
In short: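 CellTiter-Glo luminescence (intracellular ATP) after 24 h compound exposure, 37 C, in LYMP1-002 human lymphoblastoid cells; decreased ATP taken as cytotoxicity. AC50 from standard Hill fit of concentration-response curves.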

[8] = Cell Viability - LYMP1-002 - Assay at 40 hr (AID 994); conditions: LYMP1-002 lymphoblastoid cell viability; series mostly up to 92.2 µM; note: nearly all actives have a fitted effect of over 60% in size; note: potency is the fitted concentration of half-maximal effect
In short: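 qHTS cytotoxicity; 2500 cells/well, 5 hr 37 C settle, compound 40 hr 37 C. CellTiter-Glo, 30 min RT, luminescence (ATP). Concentration-response, Hill fit → AC50. Pos. ctrl tetraoctylammonium bromide.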

[9] = biological target: alpha-glucosidase (Oryza sativa, rice) (UniProt Q653V4); assay: Counterscreen for Glucocerebrosidase Inhibitors: qHTS Assay for Rice alpha-Glucosidase at pH 5.0 (AID 997); conditions: rice alpha-glucosidase enzyme activity; series mostly up to 76.9 µM;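 note: 0% = full activity with enzyme and -100% = basal without enzyme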
In short: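 Endpoint fluorogenic assay at pH 5.0: compounds (0.7 nM to 77 uM) titrated against 4 nM rice enzyme and 400 uM 4-MU-alpha-glucoside for 20 min at room temperature; NaOH/glycine stop, read ex 365/em 440 nm, Hill-fitted AC50.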

[10] = Validation of Assay for Modulators of Lamin A Splicing (AID 1459; active = well fitted curve in the direction sought with a large enough effect in the signal ratio; the % refers to the signal ratio;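 note: cells exposed to compound for two days before reading; 0% is about no effect; ratio rise marks activators and ratio drop marks inhibitors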); conditions: Lamin A splicing dual RFP/GFP fluorescence reporter; series mostly up to 9.22 µM
In short: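 Splicing correction is reported by an EGFP-containing lamin A minigene in stably transfected S3 HeLa cells, while DsRed2 controls for viability and nonspecific signal. Cells are exposed to compounds for 48 hrs before the GFP over RFP ratio is taken.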

[11] = measured here: cell count channel max response
[12] = measured here: lipid channel max response

Chain of Alpha-galactosidase A (Homo sapiens) (P06280 whole entry, looked up): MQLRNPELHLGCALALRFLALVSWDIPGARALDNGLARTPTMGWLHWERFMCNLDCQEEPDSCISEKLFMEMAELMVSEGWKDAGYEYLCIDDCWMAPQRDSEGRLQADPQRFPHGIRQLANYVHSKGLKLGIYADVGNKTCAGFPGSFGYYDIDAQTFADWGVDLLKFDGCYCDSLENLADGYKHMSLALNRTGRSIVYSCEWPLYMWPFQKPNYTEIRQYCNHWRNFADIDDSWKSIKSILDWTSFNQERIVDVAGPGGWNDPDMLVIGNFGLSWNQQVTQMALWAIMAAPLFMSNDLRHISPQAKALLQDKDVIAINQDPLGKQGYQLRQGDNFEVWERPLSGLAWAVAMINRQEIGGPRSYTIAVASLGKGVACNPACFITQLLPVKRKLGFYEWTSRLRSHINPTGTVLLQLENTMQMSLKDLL
Chain of DNA repair nuclease/redox regulator APEX1 (Homo sapiens) (P27695 whole entry, looked up): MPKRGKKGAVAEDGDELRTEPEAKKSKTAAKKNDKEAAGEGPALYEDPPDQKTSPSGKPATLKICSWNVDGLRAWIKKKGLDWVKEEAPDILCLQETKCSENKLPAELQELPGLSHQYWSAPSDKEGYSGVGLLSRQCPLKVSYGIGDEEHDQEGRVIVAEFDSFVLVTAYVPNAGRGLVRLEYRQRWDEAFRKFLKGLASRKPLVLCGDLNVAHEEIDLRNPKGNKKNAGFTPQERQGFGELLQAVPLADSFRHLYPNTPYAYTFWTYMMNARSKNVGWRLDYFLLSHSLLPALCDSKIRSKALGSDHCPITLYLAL

COc1ccc(-c2coc3cc(O)ccc3c2=O)cc1
3.06%: max response [1, 11]
inactive: activity change, negative = inhibition ([1]; at 57.5 µM (top of the series)) -1.11%
2.76%: max response [1, 12]

Cc1cccc(C)c1OCC(C)N (centres undefined)
19.3% and 0.0191%: max response [1, 12]
8.91% and -0.493%: max response [1, 11]
inactive: activity change, negative = inhibition ([1]; at 57.5 µM (top of the series)) 1.76% and 1.1% | outcome [2] | outcome [3]
active: Potency [4] 12.6 µM

O=c1c(-c2ccc(O)cc2)coc2cc(O)ccc12
inactive: Potency [5] | outcome [6] | Potency [7] | Potency [8] | outcome [9] | outcome [10] | outcome [2] | outcome [3] | Potency [4]

COc1ccc(Cc2nccc3cc(OC)c(OC)cc23)cc1OC
inactive: outcome [6] | outcome [9]

CC(C)NCC(O)COc1cccc2[nH]ccc12 (centres undefined)
inactive: outcome [6] | outcome [9] | activity change, negative = inhibition ([1]; at 57.5 µM (top of the series)) 10.5% | outcome [2]
13.4%: max response [1, 12]
-0.51%: max response [1, 11]

O=c1[nH]cnc2c1ncn2[C@H]1CC[C@@H](CO)O1
inactive: Potency [5] | Potency [7] | Potency [8]

CC1(C)CCC2=C(O1)c1ccccc1C(=O)C2=O
inactive: outcome [6] | outcome [9] | outcome [2] | outcome [3]
active: Potency [4] 3.55 µM

O=C(O)Cc1cccc2ccccc12
inactive: Potency [5] | Potency [7] | Potency [8]

NC(N)=Nc1nc(CSCC/C(N)=N/S(N)(=O)=O)cs1
inactive: outcome [6] | outcome [9] | outcome [2] | outcome [3] | Potency [4]

COCCCCC(=NOCCN)c1ccc(C(F)(F)F)cc1
inactive: outcome [6] | outcome [9]

O=C(O)c1cc(O)c2c(c1)C(=O)c1cccc(O)c1C2=O
inactive: Potency [5] | Potency [7] | Potency [8]

CC(=O)N[C@@H](CS)C(=O)O
inactive: outcome [6] | outcome [9] | outcome [2] | outcome [3] | Potency [4]

CCn1cc(C(=O)O)c(=O)c2ccc(C)nc21
inactive: Potency [5] | Potency [7] | Potency [8]

O=C1NC(=O)C(c2ccccc2)(c2ccccc2)N1
inactive: Potency [5] | outcome [6] | Potency [7] | Potency [8] | outcome [9] | outcome [2] | Potency [4]

O=c1cc(-c2ccc(O)cc2)oc2cc(O)cc(O)c12
inactive: outcome [6] | outcome [9] | activity change, negative = inhibition ([1]; at 57.5 µM (top of the series)) 5.85% and 0.858% and 6.23%
active: Potency [4] 11.2 µM
-3.26% and -4.54% and 14.7%: max response [1, 11]
4.46% and -2.56% and 22.7%: max response [1, 12]

COC(=O)[C@@H]1[C@H]2C[C@H]3c4[nH]c5ccccc5c4CCN3C[C@@H]2CC[C@@H]1O
inactive: outcome [2] | outcome [3]

COc1ccccc1N1CCN(CCCNc2cc(=O)n(C)c(=O)n2C)CC1
inactive: outcome [6] | outcome [9] | outcome [2] | outcome [3] | Potency [4]

CC(C)(C)c1ccc(C(O)CCCN2CCC(C(O)(c3ccccc3)c3ccccc3)CC2)cc1 (centres undefined)
-10.3%: max response [1, 11]
-13.9%: max response [1, 12]
inactive: outcome [6] | outcome [9] | activity change, negative = inhibition ([1]; at 57.5 µM (top of the series)) -1.34% | outcome [2]

CCN1CCC[C@H]1CNC(=O)c1cc(S(N)(=O)=O)ccc1OC
inactive: outcome [6] | outcome [9] | outcome [2] | outcome [3] | Potency [4]

CC(=O)O[C@]1(C(C)=O)CC[C@H]2[C@@H]3C=C(Cl)C4=CC(=O)[C@@H]5C[C@@H]5[C@]4(C)[C@H]3CC[C@@]21C
inactive: Potency [5] | Potency [7] | Potency [8]

CCCCC1C(=O)N(c2ccccc2)N(c2ccccc2)C1=O
inactive: Potency [5] | outcome [6] | Potency [7] | Potency [8] | outcome [9] | outcome [2] | outcome [3]

CC1=C(/C=C/C(C)=C/C=C/C(C)=C/C(=O)Nc2ccc(O)cc2)C(C)(C)CCC1
inactive: outcome [6] | outcome [9] | outcome [2] | outcome [3]
active: Potency [5] 39.8 µM | Potency [7] 50.1 µM | Potency [8] 50.1 µM | Potency [4] 3.55 µM

C[N+](C)(C)CC(=O)O
inactive: outcome [6] | outcome [9]

CCN(CC)CCNC(=O)c1ccc(N)cc1
inactive: outcome [6] | outcome [9] | outcome [2] | outcome [3] | Potency [4]

CC(=O)CCCCn1c(=O)c2c(ncn2C)n(C)c1=O
inactive: outcome [6] | outcome [9] | outcome [2] | Potency [4]

CC/C(=C(\c1ccccc1)c1ccc(OCCN(C)C)cc1)c1ccccc1
active: Potency [5] 50.1 µM | Potency [7] 50.1 µM | Potency [8] 50.1 µM | Potency [4] 8.91 µM
inactive: outcome [6] | outcome [9] | outcome [2]

C[N+](C)(C)CCCCCC[N+](C)(C)C
inactive: outcome [6] | outcome [9] | activity change, negative = inhibition ([1]; at 25.7 µM (top of the series)) -1.97% | activity change, negative = inhibition ([1]; at 57.5 µM (top of the series)) 11.8% and 0.867% and 2.49% | outcome [2] | outcome [3] | Potency [4]

Reference: PubChem BioAssay (NCATS)
